Shown are actives, neighbours in structure and some others; about 18% of the full set was active somewhere.
DT40 TDP1 no CPT = qHTS for Inhibitors of human tyrosyl-DNA phosphodiesterase 1 (TDP1): qHTS in cells in absence of CPT. DT40 Tdp1-/- hTDP1 cells, no CPT, ATP luminescence, 48 h. Potency, µM (doses to about 46.2 µM), for the others: at the top dose activity change, negative = growth inhibition, actives largely listed as inhibitors. hit rate 15% among 420,000. AID 686978, 2013; note: nearly all actives have a fitted effect of over 55% in size
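A cellular qHTS used chicken DT40 cells lacking endogenous Tdp1 but carrying stably transfected human TDP1. Compounds were applied without camptothecin, and cell growth kinetics were judged by ATP-dependent luminescence after ≥48 hr.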
TDP1 inh = inhibitors of human tyrosyl-DNA phosphodiesterase TDP1. hit rate 0.28% among 350,000. Potency, µM (highest dose often 130 µM), for the others: at the top dose activity change, negative = inhibition, actives largely listed as inhibitors. Q9NUW8. AID 485290. recombinant TDP1, AlphaScreen DNA substrate cleavage; note: nearly all actives have a fitted effect of over 40% in size
Target sequence (Q9NUW8 whole entry, looked up): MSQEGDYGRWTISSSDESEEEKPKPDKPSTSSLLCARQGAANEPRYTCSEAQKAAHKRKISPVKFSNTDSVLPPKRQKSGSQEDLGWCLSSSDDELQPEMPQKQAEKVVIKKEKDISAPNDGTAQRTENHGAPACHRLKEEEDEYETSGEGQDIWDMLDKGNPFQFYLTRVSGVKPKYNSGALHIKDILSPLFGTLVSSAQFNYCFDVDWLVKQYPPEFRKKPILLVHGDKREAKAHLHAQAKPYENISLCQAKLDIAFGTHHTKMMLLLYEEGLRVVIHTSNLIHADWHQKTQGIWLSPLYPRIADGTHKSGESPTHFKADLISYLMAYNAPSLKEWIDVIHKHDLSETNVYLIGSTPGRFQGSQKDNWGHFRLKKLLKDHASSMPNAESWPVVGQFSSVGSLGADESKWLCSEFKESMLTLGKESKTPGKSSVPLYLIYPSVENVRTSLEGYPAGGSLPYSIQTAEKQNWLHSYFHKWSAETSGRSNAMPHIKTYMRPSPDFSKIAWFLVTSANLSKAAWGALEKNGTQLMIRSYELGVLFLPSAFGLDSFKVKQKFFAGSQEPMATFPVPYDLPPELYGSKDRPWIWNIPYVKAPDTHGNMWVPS
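Recombinant E. coli-expressed Tdp1 (1 nM) preincubated with compound 15 min at RT, then 5'-biotin/3'-phosphotyrosine-FITC DNA substrate (15 nM) added for 5 min. AlphaScreen beads (10 ug/ml) added, 10 min RT; tyrosine-FITC cleavage read as signal loss.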
KAT2A inh = blocks human GCN5L2 histone acetyltransferase | Q92830 | GCN5L2 HAT assay, ThioGlo1 CoA-SH fluorescence | Potency, µM (titrated, usually from 58.9 µM), for inactives: at the highest dose activity change, negative = inhibition, actives largely listed as inhibitors | hit rate 0.21% among 390,000 | AID 504327
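Enzyme at 20nM final was mixed with library compounds for 15 min at room temperature. Peptide H3(1-25) at 75uM, acetyl-CoA at 70uM and ThioGlo1 at 50uM were then added. Plates were read immediately and after 20 min (Ex340nm/Em540nm).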
VDR inh = vitamin D3 receptor (human) inhibition; VDR-SRC2-3 peptide fluorescence polarization, 2 h; Potency, µM, for inactives: max response, negative = inhibition, most hits filed as inhibitors; hit rate 0.93% among 400,000; AID 504847
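Fluorescence polarization assay measuring small-molecule disruption of VDR binding to the coregulator peptide SRC2-3. Compounds were pin-transferred (23 nl) into the reagent mix and incubated 2 h at room temperature before reading.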
TDP1 cell CPT = growth inhibition of DT40 Tdp1-/-;hTDP1 cells with camptothecin (screen for TDP1 inhibitors) | chicken DT40 Tdp1-/-;hTDP1 cells + 20 nM CPT, ATP luminescence, 48 h | Potency, µM (top dose mostly 46.2 µM), without a hit: at the top dose activity change, negative = growth inhibition, hits mostly inhibitors | hit rate 12% among 420,000 | AID 686979; note: nearly all actives have a fitted effect of over 55% in size
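Chicken DT40 Tdp1-/- cells stably complemented with human TDP1 were seeded at 400 cells/well in medium containing 20 nM camptothecin, exposed to pin-transferred compounds, and grown at 37 °C for at least 48 hr. Viability was read as ATP luminescence.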
PLK1 PBD block = PLK1 (human) polo-box domain binding inhibition | Potency, µM, without a hit: max response, negative = inhibition, hits mostly inhibitors | P53350 | Plk1 PBD binding of FITC phosphopeptide, fluorescence polarization | hit rate 2.8% among 360,000; note: series mostly up to about 57 µM; nearly all actives have a fitted effect of over 65% in size
An asterisk follows results filed as active; ? = inconclusive; nt = not tested or not shown; [ ] = dose if it differs, or a comment. Calls come from the whole dose curve; as a rule, active = well fitted curve in the direction sought with a large enough effect; inconclusive = small, poorly fitted or top-dose-only effect, or another doubt; inactive = no such curve, though single readings can be large; an effect the other way counts as inactive or inconclusive. % is set by controls: 0 for no effect and ±100 for the full control effect; potency is the fitted concentration of half-maximal effect.

SMILES	DT40 TDP1 no CPT	TDP1 inh	KAT2A inh	VDR inh	TDP1 cell CPT	PLK1 PBD block
CCCc1c(C(=O)N/N=C(/C)c2ccncc2)nnn1-c1nonc1N	-8%	nt	-9%	-15%	10%	0%
O=C(NC1CC1(c1ccccc1)c1ccccc1)c1ccccc1 (stereo not given)	-27%	nt	nt	-11%	-3%	-2%
Cc1ccc(NC(=O)CN2C(=O)COc3ccc(S(=O)(=O)N4CCCCCC4)cc32)cc1C	15µM*	-13%	-6%	6%	?	nt
CN1CCCCC1C(=O)N1CCC(Oc2cccc(CN3CCN(c4ccccn4)CC3)c2)CC1 (stereo not given)	?	nt	nt	nt	12%[9.04 µM]	nt
Cc1cccc(Nc2c3c(nc4ncnn24)CCC3)c1	?	5%	-4%	-13%	-28%	-13%
COC(=O)/C=C1\N/C(=N\c2nc(C)cc(C)n2)N(c2ccc(C)c(C)c2)C1=O	7%	-8%	-1%	?	2%	5%
Cc1nc2ccccc2n1CC(O)COCC1CC=CCC1 (stereo not given)	10µM*	7%	-5%	20%	15µM*	-4%
C[C@H]1Cc2c(COc3ccccc3)nc3c(c2CO1)CN(C(=O)C1CC1)CC3	nt	6%[21 µM]	nt	nt	nt	nt
CCCCCCCCCCCCCCCCN	-11%	0%	-5%	1%	7%	nt
CCN1CCN(c2c(/C=C3\SC(=S)N(Cc4ccco4)C3=O)c(C)c(C#N)c(=O)n2C)CC1	15µM*	-5%	0%	-12%	?	16%
COc1ccc(CNC(=O)c2cnc(N(C)C)nc2)cc1	?	4%	18%	7%	0%	nt
S=C(Nc1cccc(Cl)c1)N(CCCN1CCCC1)Cc1cccn1Cc1ccc(Cl)cc1	18µM*	11%	-4%	-14%	?	-7%
CCN(CCCNC(=O)c1cn(CC)c2ccc(S(=O)(=O)N(C)C)cc2c1=O)c1cccc(C)c1	?	10%	-15%	14%	?	-5%
CCOC(=O)C1CCCN(C(=O)c2cnn(-c3ncc4c(n3)-c3ccccc3CCC4)c2C2CC2)C1 (stereo not given)	-21%	nt	nt	nt	11%	nt
Clc1ccccc1-c1cc2nc(NCc3ccco3)ccn2n1	?	nt	nt	nt	?	-2%
C=CCN(C(=O)C1CC(=O)N(C2CCCC2)C1)c1nc(-c2ccc(S(C)(=O)=O)cc2)cs1 (stereo not given)	15µM*	1%	-4%	-18%	15µM*	-8%
CCN(CC)C(=O)Cn1c(=O)n(-c2ccc(OC)cc2OC)c(=O)c2c(C)c(C(=O)N(CC)CC)sc21	17%	0%	5%	4%	5%	nt
COc1ccc2c(c1)C=C(C(=O)NCc1ccc(Cl)cc1)CO2	-15%	4%	-8%	13%	?	-4%
CCCN(CCC)C(=O)c1ccc2nc(-c3ccc(OC)c(OC)c3)c(-c3ccc(OC)c(OC)c3)nc2c1	?	nt	0%	0%	?	-6%
O=C(NC1CCCCCC1)C(=S)NCc1ccccc1	-30%	8%	-9%	?	?	21µM*
COc1ccc(Cn2c(SCc3ccc(C(=O)NCCc4ccccc4)cc3)nc3cccnc32)cc1	?	4%	-6%	-2%	?	nt
COc1cc2c(cc1OC)C(COc1ccc(F)cc1)N(C(=O)c1cccc(F)c1)CC2 (stereo not given)	?	10%	-4%	10%	16µM*	nt
Cc1ccc2nc(-c3cccnc3)cc(C(=O)N3CCN(c4ccc([N+](=O)[O-])cc4)CC3)c2c1	18µM*	8%	-14%	-6%	16µM*	-7%
COc1ccc(S(=O)(=O)N2CCOCC2)cc1NC(=O)COc1ccc(C)cc1	?	0%	-2%	-13%	?	-18%
COc1cc(C)ccc1OCCSc1nc2ccc(NC(=O)c3ccc(F)cc3)cc2s1	8.2µM*	3%	-8%	0%	?	nt
SMILES	DT40 TDP1 no CPT	TDP1 inh	KAT2A inh	VDR inh	TDP1 cell CPT	PLK1 PBD block
c1cncc(-c2ccc3ncnc(NC4CCNCC4)c3c2)c1	20%	nt	-14%	-15%	6%	nt
CCN(CC)S(=O)(=O)c1cc(NC(=O)c2ccc(-n3cncn3)c([N+](=O)[O-])c2)ccc1C	23µM*	6%	-9%	8%	?	-1%
C[C@H]1CN([C@@H](C)CO)C(=O)c2cccc(NC(=O)C3CC3)c2O[C@H]1CN(C)S(=O)(=O)c1ccccc1	-25%	0%	-3%	4%	-29%	-20%
CC(C(=O)Nc1cccc(S(=O)(=O)N2CCOCC2)c1)N1CCN(c2ccc(F)cc2)CC1 (stereo not given)	?	3%	-5%	-14%	7%	-1%
O=C(O)C1CN(c2ncccc2[N+](=O)[O-])C1	-19%	3%	-6%	?	?	13µM*
O=C(CC1C[C@H](C(=O)N2CCOCC2)[C@@]2(CCC3CCCC3)c3[nH]c4ccccc4c3CCN2C1=O)NCc1cccc(C(F)(F)F)c1 (stereo not given in full)	?	nt	nt	-4%	23µM*	-4%
Cc1c(Cl)cccc1NC(=S)N1CCN(S(=O)(=O)c2cccs2)CC1	-1%	0%	1%	-6%	-2%	-9%
O=C(Nc1ccc(Oc2ccccc2)cc1)c1ccc2sc([C@H]3C[C@H](O)[C@@H](CO)O3)nc2c1	21µM*	nt	nt	nt	?	-15%
CC(C)(C)OC(=O)N1CCC(c2c(C(=O)Nc3ccc4c(c3)OCCO4)cnn2-c2ccc(F)cc2F)CC1	-108%	-1%	7%	7%	21µM*	nt
CCCc1cc(C(N)=O)c(NC(=O)C2CCCO2)s1 (stereo not given)	-18%	1%	-18%	-28%	-1%	11µM*
O=c1c2ccccc2nnn1CSc1nc2ccccc2c(=O)n1Cc1ccco1	21µM*	2%	3%	-2%	23µM*	0%
O=S(=O)(NCc1ccc(F)cc1)c1ccc(N2CCCCS2(=O)=O)cc1	21µM*	-6%	1%	0%	23µM*	nt
COc1ccccc1N1CCN(C(=O)Cn2ncc3c2-c2cc(C)ccc2OC3)CC1	21µM*	-1%	-2%	-12%	26µM*	nt
C#Cc1cccc(C(=O)N2CCCC(C(=O)c3ccc(OC)cc3C)C2)c1 (stereo not given)	-27%	2%	-15%	-17%	-23%	1%
CC(C)c1c(C(=O)N/N=C/c2ccc(OCc3ccc(F)cc3)cc2)nnn1-c1nonc1N	?	1%	-6%	-6%	?	21µM*
CC(Sc1nc(NCc2ccccc2)nc(N(C)C)n1)C(=O)Nc1ccccc1 (stereo not given)	21µM*	1%	-25%	-6%	23µM*	-2%
Nc1cc2c(cc1Br)-c1ccc(F)cc1C2O (stereo not given)	-18%	nt	nt	-1%	2%	-3%
COc1ccccc1NC(=O)c1ccc(CN2C(=O)C(C)=C(c3ccc(C)c(C)c3)S2(=O)=O)cc1	?	3%	-26%	9%	?	nt
